Assay in all cases: DAPPL (digital affinity profiling via proximity ligation, sequencing); 10 mM Tris-HCl pH 7.5, 50 mM NaCl, 1 mM DTT, 4% glycerol, room temperature, 30 min; GST-TFs on glutathione beads, 16-mer random dsDNA library, 0.1% formaldehyde crosslink after washing; high values mean tight binding
For one test, the target named is T1, FEV (Homo sapiens, UniProt Q99581 1-238).
T1 sequence: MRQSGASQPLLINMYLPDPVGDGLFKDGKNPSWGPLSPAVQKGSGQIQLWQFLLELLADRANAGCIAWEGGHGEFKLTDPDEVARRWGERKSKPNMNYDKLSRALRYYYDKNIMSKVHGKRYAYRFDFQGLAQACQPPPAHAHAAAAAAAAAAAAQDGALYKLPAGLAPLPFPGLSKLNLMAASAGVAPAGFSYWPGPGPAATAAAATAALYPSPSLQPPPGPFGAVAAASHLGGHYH
Conditions: protein: recombinant; tags: N-terminal GST; dsDNA, one strand shown. In short, it runs like this: (§1)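 A tag-only sample was pooled with DNA-barcoded human transcription factors that had been expressed in yeast as GST fusions and captured on glutathione beads. The pools were incubated for 30 min at room temperature with 200 nmole of a random double-stranded 16-mer DNA library in Tris/NaCl/DTT/glycerol buffer, then washed, crosslinked with 0.1% formaldehyde, proximity-ligated (BsaI/T4 ligase, 1 h, 37 °C), PCR-amplified and sequenced on an Illumina NextSeq500. Binding signal is each hexamer's read frequency for a factor divided by its frequency for the tag-only sample.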

For a further test, the target named is ETV5 (Homo sapiens, UniProt P41161 1-510). The settings on record: protein: recombinant; tags: N-terminal GST; dsDNA, one strand shown. In short, it runs like this:
as §1

A further test concerns the target HSF1 (Homo sapiens, UniProt Q00613 1-529). Conditions: protein: recombinant; tags: N-terminal GST; chain copies: 3; dsDNA, one strand shown. In short, it runs like this:
as §1

The target of the next test is T2, SPIC (Homo sapiens, UniProt Q8N5J4 1-248).
T2 sequence: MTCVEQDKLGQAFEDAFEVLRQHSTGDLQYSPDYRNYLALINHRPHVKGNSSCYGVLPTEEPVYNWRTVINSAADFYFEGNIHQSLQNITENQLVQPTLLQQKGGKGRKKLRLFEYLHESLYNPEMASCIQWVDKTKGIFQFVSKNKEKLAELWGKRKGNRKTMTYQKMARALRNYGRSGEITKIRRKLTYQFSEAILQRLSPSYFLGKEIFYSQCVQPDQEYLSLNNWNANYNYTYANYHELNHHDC
Conditions: protein: recombinant; tags: N-terminal GST; dsDNA, one strand shown. In short, it runs like this:
as §1

The target of the next test is ELF4 (Homo sapiens, UniProt Q99607 1-663). Conditions: protein: recombinant; tags: N-terminal GST; dsDNA, one strand shown. In short, it runs like this: as §1
For another test, the target named is T3, ELK4 (Homo sapiens, UniProt P28324-2 1-405).
T3 sequence: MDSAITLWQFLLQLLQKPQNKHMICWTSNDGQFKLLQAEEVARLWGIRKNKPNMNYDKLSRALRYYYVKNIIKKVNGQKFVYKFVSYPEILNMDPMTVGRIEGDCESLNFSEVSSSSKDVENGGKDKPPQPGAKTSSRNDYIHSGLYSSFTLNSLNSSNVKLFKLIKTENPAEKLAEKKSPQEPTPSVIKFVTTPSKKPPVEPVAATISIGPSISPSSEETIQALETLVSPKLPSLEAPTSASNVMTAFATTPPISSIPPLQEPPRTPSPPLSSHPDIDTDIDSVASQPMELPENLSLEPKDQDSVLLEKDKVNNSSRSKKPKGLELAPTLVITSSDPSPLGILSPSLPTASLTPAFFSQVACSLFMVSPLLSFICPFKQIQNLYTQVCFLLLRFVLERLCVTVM
Conditions: protein: recombinant; tags: N-terminal GST; dsDNA, one strand shown. In short, it runs like this: as §1

For another test, the target named is T4, ETV2 (Homo sapiens, UniProt O00321 1-342).
T4 sequence: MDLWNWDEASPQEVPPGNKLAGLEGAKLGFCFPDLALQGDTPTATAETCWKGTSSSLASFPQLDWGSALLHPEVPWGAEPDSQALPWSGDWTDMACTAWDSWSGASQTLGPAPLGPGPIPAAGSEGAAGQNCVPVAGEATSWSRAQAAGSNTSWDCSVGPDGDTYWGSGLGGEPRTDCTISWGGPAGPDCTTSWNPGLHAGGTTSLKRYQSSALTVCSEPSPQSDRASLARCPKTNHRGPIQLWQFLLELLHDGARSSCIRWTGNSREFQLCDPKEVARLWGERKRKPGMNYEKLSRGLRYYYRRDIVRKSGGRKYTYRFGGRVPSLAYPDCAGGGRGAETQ
Conditions: protein: recombinant; tags: N-terminal GST; dsDNA, one strand shown. Summed up: as §1

Another test concerns the target T5, ELF3 (Homo sapiens, UniProt P78545 1-371).
T5 sequence: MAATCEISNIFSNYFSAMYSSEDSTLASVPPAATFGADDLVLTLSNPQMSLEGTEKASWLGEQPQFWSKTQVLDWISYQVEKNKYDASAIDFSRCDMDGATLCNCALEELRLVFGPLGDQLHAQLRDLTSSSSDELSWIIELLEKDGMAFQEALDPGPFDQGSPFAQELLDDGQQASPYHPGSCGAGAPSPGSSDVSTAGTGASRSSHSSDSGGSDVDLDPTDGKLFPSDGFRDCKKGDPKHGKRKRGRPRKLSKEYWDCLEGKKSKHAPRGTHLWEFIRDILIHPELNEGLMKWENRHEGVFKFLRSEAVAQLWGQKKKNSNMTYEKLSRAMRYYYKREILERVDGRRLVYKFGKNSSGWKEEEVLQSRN
Conditions: protein: recombinant; tags: N-terminal GST; dsDNA, one strand shown. In short, it runs like this: as §1

For a further test, the target named is CRX (Homo sapiens, UniProt O43186 1-299). Conditions: protein: recombinant; tags: N-terminal GST; dsDNA, one strand shown. In short, it runs like this: as §1
Another test deals with ETV1 (Homo sapiens, UniProt P50549 1-477). Conditions: protein: recombinant; tags: N-terminal GST; dsDNA, one strand shown. Summed up:
as §1

The target of a further test is T6, ERF (Homo sapiens, UniProt P50548 1-548).
T6 sequence: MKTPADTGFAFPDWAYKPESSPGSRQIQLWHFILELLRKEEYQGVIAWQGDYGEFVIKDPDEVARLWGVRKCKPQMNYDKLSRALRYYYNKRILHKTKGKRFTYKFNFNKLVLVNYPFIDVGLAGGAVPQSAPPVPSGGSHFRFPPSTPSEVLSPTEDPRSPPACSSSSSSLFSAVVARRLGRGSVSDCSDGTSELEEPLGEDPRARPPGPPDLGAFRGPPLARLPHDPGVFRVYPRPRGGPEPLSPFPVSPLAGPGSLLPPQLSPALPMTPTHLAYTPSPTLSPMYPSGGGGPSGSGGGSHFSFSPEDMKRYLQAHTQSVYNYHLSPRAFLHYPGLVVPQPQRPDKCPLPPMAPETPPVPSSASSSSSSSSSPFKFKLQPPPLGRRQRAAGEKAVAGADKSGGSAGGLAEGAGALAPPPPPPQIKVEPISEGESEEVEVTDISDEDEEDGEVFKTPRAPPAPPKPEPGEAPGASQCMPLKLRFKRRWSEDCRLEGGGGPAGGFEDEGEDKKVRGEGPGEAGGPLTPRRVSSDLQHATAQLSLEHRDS
The settings on record: protein: recombinant; tags: N-terminal GST; dsDNA, one strand shown. Summed up: as §1

In another test the target is T7, ETV3L (Homo sapiens, UniProt Q6ZN32 1-361).
T7 sequence: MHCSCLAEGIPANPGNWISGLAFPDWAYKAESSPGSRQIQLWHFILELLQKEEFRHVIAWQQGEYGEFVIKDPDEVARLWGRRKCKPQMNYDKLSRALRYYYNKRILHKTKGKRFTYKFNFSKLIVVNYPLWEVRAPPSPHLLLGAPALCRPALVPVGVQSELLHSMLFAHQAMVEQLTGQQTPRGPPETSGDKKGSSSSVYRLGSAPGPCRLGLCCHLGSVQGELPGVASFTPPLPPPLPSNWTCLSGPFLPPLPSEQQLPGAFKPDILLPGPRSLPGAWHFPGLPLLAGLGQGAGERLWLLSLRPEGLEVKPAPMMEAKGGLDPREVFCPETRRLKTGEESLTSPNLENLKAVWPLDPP
Conditions: protein: recombinant; tags: N-terminal GST; dsDNA, one strand shown. Summed up: as §1

The next test concerns the target T8, ETS2 (Homo sapiens, UniProt P15036 1-469).
T8 sequence: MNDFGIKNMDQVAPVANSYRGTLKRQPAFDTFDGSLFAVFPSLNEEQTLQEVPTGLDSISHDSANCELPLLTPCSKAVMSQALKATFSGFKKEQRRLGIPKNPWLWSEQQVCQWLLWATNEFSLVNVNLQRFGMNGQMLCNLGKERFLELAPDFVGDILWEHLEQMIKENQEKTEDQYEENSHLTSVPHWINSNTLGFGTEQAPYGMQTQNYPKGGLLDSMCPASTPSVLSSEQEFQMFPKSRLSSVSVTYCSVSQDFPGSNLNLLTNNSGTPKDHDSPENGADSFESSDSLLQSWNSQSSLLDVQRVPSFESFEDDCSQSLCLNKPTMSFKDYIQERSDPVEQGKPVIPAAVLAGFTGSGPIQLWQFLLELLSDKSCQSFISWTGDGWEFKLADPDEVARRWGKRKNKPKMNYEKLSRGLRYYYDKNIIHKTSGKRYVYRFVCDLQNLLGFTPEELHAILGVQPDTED
The settings on record: protein: recombinant; tags: N-terminal GST; dsDNA, one strand shown. Summed up: as §1

The next test has as its target T9, SPDEF (Homo sapiens, UniProt O95238 1-335).
T9 sequence: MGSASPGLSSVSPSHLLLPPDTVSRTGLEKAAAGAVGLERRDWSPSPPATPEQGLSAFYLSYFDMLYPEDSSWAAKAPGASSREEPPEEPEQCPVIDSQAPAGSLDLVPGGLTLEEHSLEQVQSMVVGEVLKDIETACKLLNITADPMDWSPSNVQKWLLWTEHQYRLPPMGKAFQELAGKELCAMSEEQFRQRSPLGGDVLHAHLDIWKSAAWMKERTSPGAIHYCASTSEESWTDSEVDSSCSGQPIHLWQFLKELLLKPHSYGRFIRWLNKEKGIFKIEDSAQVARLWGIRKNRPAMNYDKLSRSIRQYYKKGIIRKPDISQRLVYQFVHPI
Conditions: protein: recombinant; tags: N-terminal GST; dsDNA, one strand shown. Summed up: as §1

A further test addresses T10, ETV7 (Homo sapiens, UniProt Q9Y603 1-341).
T10 sequence: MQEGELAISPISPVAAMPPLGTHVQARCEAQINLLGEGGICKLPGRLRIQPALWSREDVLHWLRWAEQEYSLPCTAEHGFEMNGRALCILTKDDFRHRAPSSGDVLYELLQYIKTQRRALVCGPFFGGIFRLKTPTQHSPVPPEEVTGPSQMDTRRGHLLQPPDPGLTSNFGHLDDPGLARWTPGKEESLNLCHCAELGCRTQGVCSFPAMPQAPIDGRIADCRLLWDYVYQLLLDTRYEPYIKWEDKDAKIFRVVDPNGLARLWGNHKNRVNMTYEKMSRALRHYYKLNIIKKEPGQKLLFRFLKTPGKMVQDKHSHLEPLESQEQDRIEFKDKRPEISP
The settings on record: protein: recombinant; tags: N-terminal GST; dsDNA, one strand shown. In short, it runs like this: as §1

In another test the target is T11, ELF5 (Homo sapiens, UniProt Q9UKW6-2 1-255).
T11 sequence: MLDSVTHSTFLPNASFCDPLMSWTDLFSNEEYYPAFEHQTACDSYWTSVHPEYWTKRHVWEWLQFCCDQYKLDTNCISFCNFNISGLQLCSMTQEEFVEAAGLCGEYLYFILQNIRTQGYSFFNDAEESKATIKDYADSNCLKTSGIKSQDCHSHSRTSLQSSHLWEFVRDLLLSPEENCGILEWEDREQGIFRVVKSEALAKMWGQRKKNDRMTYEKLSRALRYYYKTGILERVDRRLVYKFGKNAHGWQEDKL
The settings on record: protein: recombinant; tags: N-terminal GST; dsDNA, one strand shown. Summed up:
as §1

The target in another test is T12, ETV3 (Homo sapiens, UniProt P41162-2 1-143).
T12 sequence: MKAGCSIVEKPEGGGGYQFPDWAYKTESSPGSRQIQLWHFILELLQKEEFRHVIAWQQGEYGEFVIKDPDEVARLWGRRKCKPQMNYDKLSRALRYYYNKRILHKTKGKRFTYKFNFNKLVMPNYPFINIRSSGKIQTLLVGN
Conditions: protein: recombinant; tags: N-terminal GST; dsDNA, one strand shown. Summed up: as §1

The target of the next test is ETV6 (Homo sapiens, UniProt P41212 1-452). Conditions: protein: recombinant; tags: N-terminal GST; dsDNA, one strand shown. In short, it runs like this: as §1
Chain of ETV6 (P41212 whole entry): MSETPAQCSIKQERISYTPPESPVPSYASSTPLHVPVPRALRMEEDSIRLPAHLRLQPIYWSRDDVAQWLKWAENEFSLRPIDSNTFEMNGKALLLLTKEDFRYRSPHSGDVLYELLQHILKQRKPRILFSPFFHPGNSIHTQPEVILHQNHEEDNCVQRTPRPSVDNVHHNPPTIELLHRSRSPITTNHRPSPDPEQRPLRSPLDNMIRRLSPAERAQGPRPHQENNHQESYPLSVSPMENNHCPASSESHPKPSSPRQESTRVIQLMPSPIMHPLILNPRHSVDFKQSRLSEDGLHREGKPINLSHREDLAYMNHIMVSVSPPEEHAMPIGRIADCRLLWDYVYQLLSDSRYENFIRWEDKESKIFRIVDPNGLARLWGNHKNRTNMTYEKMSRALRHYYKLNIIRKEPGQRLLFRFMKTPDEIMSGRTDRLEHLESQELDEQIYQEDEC

Chain of CRX (O43186 whole entry): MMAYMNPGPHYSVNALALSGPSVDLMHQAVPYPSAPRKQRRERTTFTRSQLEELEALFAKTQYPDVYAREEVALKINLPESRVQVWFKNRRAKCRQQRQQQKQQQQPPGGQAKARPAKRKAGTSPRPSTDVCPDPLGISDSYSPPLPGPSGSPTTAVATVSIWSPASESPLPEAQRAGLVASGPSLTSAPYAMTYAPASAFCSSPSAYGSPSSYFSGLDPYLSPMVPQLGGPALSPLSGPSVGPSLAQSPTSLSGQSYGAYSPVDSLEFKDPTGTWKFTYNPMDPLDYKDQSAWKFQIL
Chain of ELF4 (Q99607 whole entry): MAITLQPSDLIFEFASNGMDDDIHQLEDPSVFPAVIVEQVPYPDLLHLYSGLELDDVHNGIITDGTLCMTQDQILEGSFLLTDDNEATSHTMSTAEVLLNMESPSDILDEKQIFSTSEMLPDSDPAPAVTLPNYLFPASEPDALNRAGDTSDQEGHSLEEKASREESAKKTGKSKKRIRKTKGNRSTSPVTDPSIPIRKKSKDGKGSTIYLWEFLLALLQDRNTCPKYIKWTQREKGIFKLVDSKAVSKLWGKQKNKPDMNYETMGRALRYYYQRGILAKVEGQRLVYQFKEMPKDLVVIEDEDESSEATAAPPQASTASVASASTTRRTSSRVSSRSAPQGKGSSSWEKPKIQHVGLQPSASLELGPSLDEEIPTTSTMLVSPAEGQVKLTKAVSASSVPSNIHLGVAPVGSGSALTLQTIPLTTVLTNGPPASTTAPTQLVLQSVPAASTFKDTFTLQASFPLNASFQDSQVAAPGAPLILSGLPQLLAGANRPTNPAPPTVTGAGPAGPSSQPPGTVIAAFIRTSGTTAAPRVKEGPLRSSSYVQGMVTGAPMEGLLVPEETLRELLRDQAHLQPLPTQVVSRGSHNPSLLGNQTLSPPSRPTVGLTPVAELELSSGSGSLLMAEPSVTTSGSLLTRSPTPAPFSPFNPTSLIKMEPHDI
Chain of ETV1 (P50549 whole entry): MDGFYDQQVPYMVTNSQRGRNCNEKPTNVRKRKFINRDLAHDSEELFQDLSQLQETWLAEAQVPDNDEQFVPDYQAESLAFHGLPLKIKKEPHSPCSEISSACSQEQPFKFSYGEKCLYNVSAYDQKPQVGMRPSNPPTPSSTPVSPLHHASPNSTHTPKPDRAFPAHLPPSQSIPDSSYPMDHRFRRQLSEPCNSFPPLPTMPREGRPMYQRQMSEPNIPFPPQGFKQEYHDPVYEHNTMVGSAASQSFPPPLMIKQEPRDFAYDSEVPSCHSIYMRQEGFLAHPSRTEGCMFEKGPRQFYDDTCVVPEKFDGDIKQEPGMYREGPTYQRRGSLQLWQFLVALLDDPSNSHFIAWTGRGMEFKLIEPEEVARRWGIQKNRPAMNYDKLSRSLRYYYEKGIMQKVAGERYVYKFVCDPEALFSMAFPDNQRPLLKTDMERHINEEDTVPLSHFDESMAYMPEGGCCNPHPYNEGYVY
Chain of ETV5 (P41161 whole entry): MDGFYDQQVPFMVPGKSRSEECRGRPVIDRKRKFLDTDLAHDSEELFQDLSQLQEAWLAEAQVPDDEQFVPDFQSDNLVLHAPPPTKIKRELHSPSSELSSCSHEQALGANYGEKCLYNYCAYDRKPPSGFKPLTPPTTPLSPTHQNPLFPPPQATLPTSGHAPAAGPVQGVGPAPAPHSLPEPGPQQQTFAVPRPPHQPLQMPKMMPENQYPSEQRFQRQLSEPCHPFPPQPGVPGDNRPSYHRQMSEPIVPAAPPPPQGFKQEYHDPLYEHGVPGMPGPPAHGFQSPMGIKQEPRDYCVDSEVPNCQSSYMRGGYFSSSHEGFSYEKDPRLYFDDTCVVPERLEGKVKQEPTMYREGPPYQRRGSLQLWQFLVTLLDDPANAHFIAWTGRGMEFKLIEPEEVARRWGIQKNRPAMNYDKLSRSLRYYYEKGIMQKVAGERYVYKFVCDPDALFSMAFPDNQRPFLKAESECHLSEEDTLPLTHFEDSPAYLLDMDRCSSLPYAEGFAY
Chain of HSF1 (Q00613 whole entry): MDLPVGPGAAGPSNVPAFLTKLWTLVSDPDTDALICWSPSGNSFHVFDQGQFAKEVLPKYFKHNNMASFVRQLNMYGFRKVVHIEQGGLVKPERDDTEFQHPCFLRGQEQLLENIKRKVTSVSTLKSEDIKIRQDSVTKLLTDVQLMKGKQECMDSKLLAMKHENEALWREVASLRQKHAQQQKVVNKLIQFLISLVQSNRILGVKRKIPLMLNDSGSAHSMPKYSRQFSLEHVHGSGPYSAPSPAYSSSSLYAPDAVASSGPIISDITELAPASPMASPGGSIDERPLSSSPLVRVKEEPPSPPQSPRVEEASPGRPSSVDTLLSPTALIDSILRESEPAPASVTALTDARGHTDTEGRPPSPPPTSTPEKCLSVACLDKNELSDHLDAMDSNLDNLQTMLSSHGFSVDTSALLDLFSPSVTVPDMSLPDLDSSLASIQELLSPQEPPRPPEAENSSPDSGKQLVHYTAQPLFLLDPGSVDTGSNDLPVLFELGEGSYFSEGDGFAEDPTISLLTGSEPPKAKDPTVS

As for TACCAC, the binding signal with FEV was 1.3 fold enrichment (6-mer frequency, TF over GST control); in the test with ETV5 it was 1.19 fold enrichment (6-mer frequency, TF over GST control); with HSF1 it was 1.12 fold enrichment (6-mer frequency, TF over GST control); with SPIC it was 1.25 fold enrichment (6-mer frequency, TF over GST control); with ELF4, 1.23 fold enrichment (6-mer frequency, TF over GST control); with ELK4, 1.18 fold enrichment (6-mer frequency, TF over GST control). Further, the binding signal with ETV2 is 1.2 fold enrichment (6-mer frequency, TF over GST control); with ELF3, 1.25 fold enrichment (6-mer frequency, TF over GST control); with CRX, 1.17 fold enrichment (6-mer frequency, TF over GST control); in the test with ETV1, 1.24 fold enrichment (6-mer frequency, TF over GST control); with ERF it was 1.21 fold enrichment (6-mer frequency, TF over GST control); in the test with ETV3L it was 1.26 fold enrichment (6-mer frequency, TF over GST control). For the same sequence, the binding signal is 1.27 fold enrichment (6-mer frequency, TF over GST control) with ETS2; 1.16 fold enrichment (6-mer frequency, TF over GST control) with SPDEF; 1.15 fold enrichment (6-mer frequency, TF over GST control) with ETV7; 1.29 fold enrichment (6-mer frequency, TF over GST control) in the test with ELF5; 1.2 fold enrichment (6-mer frequency, TF over GST control) with ETV3; 1.21 fold enrichment (6-mer frequency, TF over GST control) with ETV6.

The record behind these values is paper PMC7862700, “An all-to-all approach to the identification of sequence-specific readers for epigenetic DNA modifications on cytosine”.
